# Reference: PubChem BioAssay AID1963322 (National Center for Advancing Translational Sciences (NCATS), 2024)
# Results filed as inconclusive are left out. A call without a number means that no potency is given here. Calls of active or inactive are those of the source. The call rests on the fitted dose curve.
# Biological target: cAMP-dependent protein kinase catalytic subunit alpha (Homo sapiens) (UniProt P17612)
# Experiment: Protein Kinase A (PKA-HiBiT) SDR gain of signal screen
# Settings: PKA-HiBiT structural dynamics response (SDR), luminescence gain of signal; series mostly up to 32.9 µM
# In short: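 Gain of luminescent signal after Nano-Glo HiBiT detection (10 min, RT) was the read-out. Beforehand, compounds were incubated 30 min at room temperature in the dark with 10 nM final PKA-N-HiBiT, with H-89 as positive control.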
row,Compound,Potency
1,COc1ccc2c(Oc3ccc(NC(=O)c4c(C)n(CC(C)(C)O)n(-c5ccccc5)c4=O)nc3)ccnc2c1,inactive
2,CCCS(=O)(=O)Nc1ccc(F)c(C(=O)c2c[nH]c3ncc(Cl)cc23)c1F,inactive
3,O=c1cc(N2CCOCC2)nc2c3ccccc3ccn12,inactive
4,Nc1ncccc1-c1nc2ccc(-c3ccccc3)nc2n1-c1ccc(C2(N)CCC2)cc1,inactive
5,CO[C@H]1/C=C/O[C@@]2(C)Oc3c(C)c(O)c4c(O)c(c(/C=N\N5CCN(C6CCCC6)CC5)c(O)c4c3C2=O)NC(=O)/C(C)=C\C=C\[C@H](C)[C@H](O)[C@@H](C)[C@@H](O)[C@@H](C)[C@H](OC(C)=O)[C@@H]1C,inactive
6,CC1(C)OCCn2c1nc1c(N3CCOCC3)nc(-c3cnc(N)nc3)nc12,inactive
7,CCCCCCCCCCCCc1ccc(S(=O)(=O)Nc2nncs2)cc1,inactive
8,CC[C@@](C)(Nc1ccnc(-c2c[nH]c3ncccc23)n1)C(=O)NCC(F)(F)F,12 µM (active)
9,CN1CCN(CCOc2cc(OC3CCOCC3)c3c(Nc4c(Cl)ccc5c4OCO5)ncnc3c2)CC1,inactive
10,O=C(NOCC(O)CO)c1cc(Br)c(F)c(F)c1Nc1ccc(I)cc1F (centres undefined),inactive
11,CCOc1ccn(-c2ccc(F)cc2)c(=O)c1C(=O)Nc1ccc(Oc2ccnc(N)c2Cl)c(F)c1,0.813 µM (active)
12,N#Cc1cccc(-c2c[nH]c3ncnc(N4CCOCC4)c23)c1,13.4 µM (active)
13,CC(C)CCN1c2nc(Nc3cc(F)c(O)c(F)c3)ncc2N(C)C(=O)C1C (centres undefined),inactive
14,CNc1ncc2cc(-c3cc(NC(=O)NCCC(C)(C)C)c(F)cc3C)c(C)nc2n1,inactive
